# Screening results: PubChem, several laboratories
# Jurkat NFkB inh = inhibitors of induced NF-kB luciferase reporter, primary screen, TCR NF-kB activation inhibitor project, cell-based, luminescence, uHTS | inhibition, % at 4 µM | 330,000 compounds, 0.53% hits | AID 435003, 2010 | Jurkat, PMA/ionomycin-induced NF-kB luciferase reporter; in the data active = inhibition above about 50%
# Mdm2-MdmX inh = inhibitors of human Mdm2-MdmX association, primary screen, cell-based, luminescence, split luciferase, SaOS-2, uHTS. 330,000 compounds, 3% hits. SaOS-2 split-luciferase Mdm2/MdmX complementation. inhibition, % at 8 µM. Protein Mdm4 (Homo sapiens) + E3 ubiquitin-protein ligase Mdm2 (Homo sapiens), …;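 active = inhibition of at least 50% at 8 µM in the primary screen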
# Target sequence (O15151 whole entry, looked up): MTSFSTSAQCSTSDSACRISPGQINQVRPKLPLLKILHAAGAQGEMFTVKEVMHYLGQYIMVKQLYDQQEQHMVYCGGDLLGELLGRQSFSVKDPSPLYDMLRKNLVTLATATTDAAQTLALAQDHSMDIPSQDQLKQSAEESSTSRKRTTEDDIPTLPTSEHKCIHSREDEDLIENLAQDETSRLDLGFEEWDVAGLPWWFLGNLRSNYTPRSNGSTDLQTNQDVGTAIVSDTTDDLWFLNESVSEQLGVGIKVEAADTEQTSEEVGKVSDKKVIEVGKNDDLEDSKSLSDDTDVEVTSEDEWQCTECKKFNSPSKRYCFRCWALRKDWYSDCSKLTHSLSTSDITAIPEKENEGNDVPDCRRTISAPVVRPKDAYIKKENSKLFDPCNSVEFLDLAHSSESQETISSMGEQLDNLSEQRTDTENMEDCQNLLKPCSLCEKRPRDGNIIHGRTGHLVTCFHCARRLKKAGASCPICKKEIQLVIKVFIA
# Target sequence (Q00987 whole entry, looked up): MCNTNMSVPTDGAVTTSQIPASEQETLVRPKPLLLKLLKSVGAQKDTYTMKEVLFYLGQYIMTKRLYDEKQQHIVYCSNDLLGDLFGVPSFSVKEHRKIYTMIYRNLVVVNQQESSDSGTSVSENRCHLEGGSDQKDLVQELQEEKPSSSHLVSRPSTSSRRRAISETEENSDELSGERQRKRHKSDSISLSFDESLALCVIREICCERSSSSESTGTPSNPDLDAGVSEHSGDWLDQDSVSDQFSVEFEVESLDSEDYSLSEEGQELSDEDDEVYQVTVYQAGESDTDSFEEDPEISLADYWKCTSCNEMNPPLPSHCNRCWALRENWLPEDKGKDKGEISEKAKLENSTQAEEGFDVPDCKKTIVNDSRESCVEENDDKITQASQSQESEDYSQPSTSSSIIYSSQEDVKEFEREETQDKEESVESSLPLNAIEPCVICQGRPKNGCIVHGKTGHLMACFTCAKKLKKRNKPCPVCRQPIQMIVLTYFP
# 697 NFkB inh = inhibitors of PMA/ionomycin-induced NF-kB reporter, 697 cells, primary screen, B-cell NF-kB inhibitor project, cell-based, luminescence, uHTS; 697 B-cell NF-kB luciferase reporter, 16 h; inhibition, % at 4 µM; 330,000 compounds, 0.33% hits; AID 435022, 2010; in the data active = inhibition above about 35%
# NTR1 ag = agonists of human NTR1, primary screen, imaging, U2OS cells, beta-arrestin-GFP, high content; Neurotensin receptor type 1 (Homo sapiens), P30989; NTR1-U2OS beta-arrestin-GFP spot imaging, agonist mode; activation, % at 20 µM; 330,000 compounds, 0.17% hits; AID 493036, 2011;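 active = activation at or above 40% of the spot to cytoplasm intensity ratio, with at least 20 cells analyzed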;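 also: 0% = DMSO without peptide and 100% = 100 nM NTR1 peptide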
# Beta apoptosis = inhibitors of cytokine-induced beta cell apoptosis, primary screen, luminescence. INS-1E cytokine-induced death, ATP luminescence, 48 h; percent of positive-control rescue, neutral wells zero. 300,000 compounds, 0.8% hits. protection from apoptosis, % (test concentration not listed);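 active = Every replicate reaches about 75%, or at least half do and their mean reaches it too, limit read from the data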;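 also: 0% = cytokine-treated negative control wells and 100% = positive control rescue; higher means more ATP so stronger rescue from cytokine killing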
# Bfl-1 A1 inh = caspase 3/7 activation in MEF A1-2A-BIM cells, primary screen, A1 inhibitor project, cell-based, luminescence, HTS. Caspase-Glo 3/7 luminescence, 3 h; percent of clofoctol response, vehicle zero. caspase activation, % (test concentration not listed). 330,000 compounds, 0.066% hits;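 active = over half of replicate activation scores above 10%, or exactly half above 10 with the replicate mean above 10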
# NTR1 ag conf = NTR1 agonists, single-dose retest, confirmation, imaging, U2OS cells, beta-arrestin-GFP, single concentration; 480 compounds, 38% hits; activation, % at 20 µM; shares compounds with NTR1 ag; NTR1-U2OS beta-arrestin-GFP translocation imaging;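 active = mean activation at 20 µM of at least 40%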;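 also: 0% = DMSO without peptide and 100% = 100 nM NTR1 peptide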
# * hit, by the source's call; nt = no result given. This is a sample that favours compounds with a hit; in the whole collection about 3.8% have one here.
SMILES,Jurkat NFkB inh,Mdm2-MdmX inh,697 NFkB inh,NTR1 ag,Beta apoptosis,Bfl-1 A1 inh,NTR1 ag conf
COC(=O)c1ccc(/C=C/C(=O)OCC(=O)Nc2sccc2C(N)=O)cc1,-0.6,27.9,-7.7,45.2*,-1.6,-5.4,77.1*
COc1ccc(-c2cc(C(=O)O)c3c(C)nn(-c4ccccn4)c3n2)cc1,1.9,3.9,5.6,2.2,-9.2,0.1,nt
O=C(CN1C(=O)c2ccc([N+](=O)[O-])cc2C1=O)Nc1cc(S(=O)(=O)N2CCOCC2)ccc1Cl,-4.1,11.5,22.6,-0.3,0.3,0.8,nt
O=[N+]([O-])c1ccc2[nH]cc(S(=O)(=O)N3CCN(c4cccc(Cl)c4)CC3)c2c1,-1.5,44.0,5.4,40.7*,-2.3,-1.9,20.1
CCOc1ccc(/C=C/[N+](=O)[O-])c2ccccc12,-1.5,46.5,18.4,80.5*,6.0,0.5,65.7*
COc1ccc(C(C(=O)NC2CCCC2)N(C(=O)c2snc(C(N)=O)c2N)c2ccccc2OC)cc1OC (centres undefined),1.7,-7.9,14.1,60.7*,-7.3,-0.6,1.8
Cc1ccc(C(=O)c2ccc(O)cc2)cc1C,-11.4,-17.4,-19.3,-1.4,-10.4,-1.4,nt
CCc1nnc(NC(=O)CCc2ccc(C)o2)s1,-8.3,5.2,19.8,2.7,-2.7,1.7,nt
C[C@@H](NC(=O)c1[nH]cnc1C(=O)Nc1cccc(Cl)c1)c1ccccc1,7.2,32.2,-17.8,45.0*,1.9,-0.4,21.5
CCc1cc(-c2n[nH]c(C)c2Oc2ccc(C(C)C)cc2)c(O)cc1O,-0.8,0.7,-10.2,64.0*,-3.1,-0.8,30.3
O=[N+]([O-])c1ccc(-c2cnc(SC(c3ccccc3)c3ccccc3)[nH]2)cc1,-24.1,45.7,-27.2,54.4*,31.1,0.0,17.7
COc1cc2c(cc1OC)C(SC)=NC(C)(C)C2,4.1,35.8,-11.4,48.3*,-6.7,-0.1,80.3*
CCOc1ccc(Br)cc1S(=O)(=O)Nc1ncn[nH]1,-0.4,3.9,-8.5,2.5,-2.5,0.3,nt
Cc1ccc(NC(c2ccccc2)c2nc3ccccc3[nH]c2=O)cc1 (centres undefined),-30.6,11.1,-1.4,40.2*,-3.9,1.0,8.0
CCc1cccc(CC)c1-n1c(SCC(=O)N2CCc3ccccc3C2)nnc1-c1cccnc1,-12.9,1.7,-26.4,44.6*,-0.6,-0.3,64.5*
Oc1ccc(/C=N/N2CCN(C3c4ccccc4-c4ccccc43)CC2)c(O)c1,-2.0,10.6,0.9,43.1*,nt,-0.4,5.8
CCN(CC(=O)Nc1ccccc1C(F)(F)F)C(=O)c1ccc2c(c1)NC(=O)CS2,-0.9,-0.3,20.6,-0.2,nt,nt,nt
O=C(Nc1ccc(N2CCN(C(=O)c3ccccc3)CC2)cc1)c1cc2ccccc2o1,31.5,12.4,-28.9,63.9*,37.3,-0.5,86.3*
Cc1ccc(C(=O)/C=C/C(=O)c2ccc(C)cc2)cc1,9.7,43.9,16.6,41.6*,0.1,9.9*,73.1*
O=C(CN1CCN(C(=O)c2ccc(-c3nc4ccccc4s3)o2)CC1)Nc1ccccc1Cl,-52.1,28.2,-70.7,48.3*,nt,nt,25.1
O=C1CC(c2ccccc2)Cc2nc3nc(C(F)(F)F)nn3cc21 (centres undefined),13.2,4.6,2.2,49.2*,-6.4,-0.1,0.7
COc1cccc(NC(=O)CN(C)S(=O)(=O)c2ccc3[nH]c(=O)oc3c2)c1,3.0,-5.9,5.7,0.5,-1.6,-4.1,nt
CCCCOc1ccc2c(c1)C(=O)c1cc(O)ccc1-2,-45.1,-130.1,-91.2,40.6*,9.3,-1.8,9.2
CCC(C)NC(=O)C1CCN(S(=O)(=O)c2ccc(-n3cnnn3)cc2)CC1 (centres undefined),-8.2,4.0,-7.8,-0.5,2.0,0.1,nt
Cc1ccc(-n2c(O)c(C=Nc3ccccc3-c3n[nH]c(=S)[nH]c3=O)c3ccccc3c2=O)cc1C,9.5,18.9,28.4,4.4,nt,nt,nt
SMILES,Jurkat NFkB inh,Mdm2-MdmX inh,697 NFkB inh,NTR1 ag,Beta apoptosis,Bfl-1 A1 inh,NTR1 ag conf
CN1C(=O)c2cccc3c(Cl)ccc(c23)C1=O,8.1,29.2,6.3,2.9,-6.1,-0.5,nt
COc1ccc(N2CC(C(=O)N(C)CC(=O)Nc3ccc(Cl)c(C(F)(F)F)c3)CC2=O)c(OC)c1 (centres undefined),16.2,12.8,5.6,1.9,nt,0.1,nt
CCN(CC)CCC(c1cc(OC)c(OC)c(OC)c1)c1c(OC)cc(OC)c2c(C)cc(=O)oc12 (centres undefined),15.9,28.0,-5.1,1.7,-3.4,0.2,nt
COc1cccc(/C=C/C(=O)c2ccc(C)c([N+](=O)[O-])c2)c1,-3.9,30.7,-10.8,66.3*,-2.5,-0.1,1.6
C[C@H](NC(=O)c1[nH]cnc1C(=O)Nc1cccc(Cl)c1)c1ccccc1,-10.1,33.9,-2.2,51.7*,1.3,-0.5,46.1*
COc1cccc(-c2nc(NC3CCCC3)c3ccccc3n2)c1O,-7.6,34.9,-11.3,59.6*,13.5,-0.2,7.6
COC(=O)c1ccc(OCCN2CCCCCC2)cc1,-13.5,12.7,-3.3,0.0,-1.4,0.0,nt
COc1cc(CC(NC(C)=O)C(=O)NC2CCN(C(=O)Nc3ccccc3C)CC2)cc(OC)c1 (centres undefined),0.5,5.1,14.3,42.5*,1.2,-0.8,-1.6
CC(C)(C)c1cc(NCc2ccccn2)n2ncc(-c3ccc(Cl)cc3)c2n1,1.2,45.2,-3.9,10.8,6.9,-0.6,nt
Cc1nnc(SCC(=O)c2cc(C)n(-c3c(C)n(C)n(-c4ccccc4)c3=O)c2C)s1,-10.9,5.8,-0.9,-1.6,-3.0,0.5,nt
N#Cc1ccc(S(=O)(=O)NCC(=O)OCC(=O)N2CCCC2=O)cc1,-0.6,-0.4,-6.0,0.5,-6.6,0.1,nt
Nc1nc(N)c(C=Nc2ccc(Br)cc2)c(Nc2ccc(Br)cc2)n1,-2.5,15.5,-1.2,59.4*,-11.5,0.9,31.8
CC(=O)C1[C@H](N(C)C)CC2C3CC=C4CC(O)CC[C@]4(C)C3CC[C@@]21C (some centres undefined),-8.2,4.3,-10.1,1.0,-0.8,-0.3,nt
